Measurements reported in PubChem BioAssay (NCATS).
Inconclusive results are not listed. Where a call stands in place of a potency, no number is given. Active and inactive are the calls of the source. Calls come from the whole dose curve; as a rule, active = well fitted curve in the direction sought with a large enough effect; inconclusive = small, poorly fitted or top-dose-only effect, or another doubt; inactive = no such curve, though single readings can be large or run the other way. Residues, ends and D or L forms follow the SMILES beside them. *: point of attachment. Cbz = O=C(OCc1ccccc1)*

molecular target: Metallo-beta-lactamase type 2 (Klebsiella pneumoniae) (UniProt C7C422); assay: qHTS to identify inhibitors of the New Delhi Metallo-beta-lactamase (NDM): assay validation screen against the NCATS LOPAC Collection (AID 1794843); conditions: NDM-1 enzyme, nitrocefin hydrolysis, absorbance 485 nm; series mostly up to 38.4 µM;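 note: nitrocefin turnover by NDM-1 measured as 485 nm absorbance at plateau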
Sequence (C7C422 whole entry, looked up): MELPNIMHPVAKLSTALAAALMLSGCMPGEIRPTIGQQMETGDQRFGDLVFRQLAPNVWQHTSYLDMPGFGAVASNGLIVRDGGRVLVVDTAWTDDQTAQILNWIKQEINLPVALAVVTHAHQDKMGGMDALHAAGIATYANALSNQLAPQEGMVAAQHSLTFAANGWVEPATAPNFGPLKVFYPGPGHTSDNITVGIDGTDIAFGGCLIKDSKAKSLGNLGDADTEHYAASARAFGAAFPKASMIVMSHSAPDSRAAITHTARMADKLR
Outline: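 Nitrocefin hydrolysis (50 uM substrate stock) by NDM-1, 2 nM final, was followed by 485 nm absorbance after compound preincubation; buffer was 50 mM HEPES pH 7.0, 1 uM ZnSO4, 0.01% Tween20.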

Compound	Potency
NC(N)=NC(N)=Nc1ccccc1	inactive
O=c1oc(Cl)c(Cl)c2ccccc12	inactive
CCCCS(=N)(=O)CC[C@H](N)C(=O)O (stereo partly specified)	inactive
CN1CCC2(CCN3CCc4c(oc5ccccc45)C3C2)N(C)C1=O (stereo unspecified)	inactive
CC(C)[C@H](NC(=O)OCc1ccccc1)C(=O)N[C@H](C=O)Cc1ccccc1 (Cbz-Val-Phe-aldehyde)	inactive
CCCCCCCCCCC/C=C\C(C)(C)/C=C\CCCC(=O)O	inactive
CCn1c(=O)[nH]c2cc(Cl)c(Cl)cc21	inactive
NC[C@@H]1O[C@H](c2ccccc2)Cc2c1ccc(O)c2O	inactive
OC[C@H]1O[C@H](n2cnc3c(N[C@H]4CCC[C@@H]4O)ncnc32)[C@H](O)[C@@H]1O	inactive
COc1ccc(C(=O)NCc2cccnc2)cc1C(=O)NCc1cccnc1	inactive
C[C@H](O)C(=O)C1=Nc2c(nc(N)[nH]c2=O)NC1	inactive
CCCCCCCCCCCCCCSCC(=O)O	inactive
O=c1[nH]c(=O)c2nc3ccccc3nc2[nH]1	inactive
CC(C)Cn1c(=O)n(C)c(=O)c2[nH]cnc21	inactive
CC(N)=O	inactive
c1ccc(C(NCCNC(c2ccccc2)c2ccccc2)c2ccccc2)cc1	inactive
O=C(O)Cc1c[nH]c2ccc(O)cc12	inactive
Cc1cc(Cn2cnc3c2C[C@@H](C(=O)O)N(C(=O)C(c2ccccc2)c2ccccc2)C3)ccc1N	inactive
O=C(O)c1ccccc1Nc1ccccc1	inactive
CCCCOc1cc(CC2CNC(=O)N2)ccc1OC (stereo unspecified)	inactive
O=C(O)c1cccnc1C(=O)O	inactive
